From ChEMBL document CHEMBL2218924, “A broad activity screen in support of a chemogenomic map for kinase signalling research and drug discovery” (Biochem J, 2013)

Legend:
[1] = molecular target: Tyrosine-protein kinase SYK (Homo sapiens) (UniProt P43405); details: at 10 µM
[2] = molecular target: T1, Serine/threonine-protein kinase TAO1 (Homo sapiens) (UniProt Q7L7X3); details: at 1 µM
T1 sequence (whole entry): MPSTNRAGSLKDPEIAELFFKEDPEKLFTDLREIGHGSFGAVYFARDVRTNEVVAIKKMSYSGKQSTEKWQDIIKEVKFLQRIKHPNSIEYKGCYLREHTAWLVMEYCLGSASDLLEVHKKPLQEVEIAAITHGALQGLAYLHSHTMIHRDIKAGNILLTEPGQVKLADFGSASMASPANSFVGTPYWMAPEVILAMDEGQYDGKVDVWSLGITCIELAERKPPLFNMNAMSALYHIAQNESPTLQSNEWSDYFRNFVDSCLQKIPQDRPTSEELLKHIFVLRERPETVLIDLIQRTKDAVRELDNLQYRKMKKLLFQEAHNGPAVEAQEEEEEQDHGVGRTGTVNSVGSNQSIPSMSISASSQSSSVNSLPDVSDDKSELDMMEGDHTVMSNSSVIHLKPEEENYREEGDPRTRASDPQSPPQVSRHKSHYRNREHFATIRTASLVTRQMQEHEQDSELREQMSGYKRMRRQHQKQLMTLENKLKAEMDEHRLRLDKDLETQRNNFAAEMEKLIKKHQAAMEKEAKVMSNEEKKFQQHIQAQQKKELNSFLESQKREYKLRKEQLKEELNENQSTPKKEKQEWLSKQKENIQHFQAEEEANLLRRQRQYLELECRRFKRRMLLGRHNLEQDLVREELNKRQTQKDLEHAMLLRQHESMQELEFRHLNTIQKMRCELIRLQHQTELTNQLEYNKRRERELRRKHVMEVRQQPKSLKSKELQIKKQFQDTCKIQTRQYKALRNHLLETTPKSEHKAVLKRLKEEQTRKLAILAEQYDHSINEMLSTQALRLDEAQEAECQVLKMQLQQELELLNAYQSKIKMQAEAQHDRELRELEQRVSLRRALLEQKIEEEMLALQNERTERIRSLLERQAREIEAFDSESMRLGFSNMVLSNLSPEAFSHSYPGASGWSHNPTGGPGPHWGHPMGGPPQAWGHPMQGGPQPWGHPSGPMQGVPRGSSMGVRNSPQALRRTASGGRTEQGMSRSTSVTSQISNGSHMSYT

[3] = molecular target: T1, Serine/threonine-protein kinase TAO1 (Homo sapiens); details: at 10 µM
[4] = molecular target: T2, Serine/threonine-protein kinase TAO2 (Homo sapiens) (UniProt Q9UL54); details: at 1 µM
T2 sequence (whole entry): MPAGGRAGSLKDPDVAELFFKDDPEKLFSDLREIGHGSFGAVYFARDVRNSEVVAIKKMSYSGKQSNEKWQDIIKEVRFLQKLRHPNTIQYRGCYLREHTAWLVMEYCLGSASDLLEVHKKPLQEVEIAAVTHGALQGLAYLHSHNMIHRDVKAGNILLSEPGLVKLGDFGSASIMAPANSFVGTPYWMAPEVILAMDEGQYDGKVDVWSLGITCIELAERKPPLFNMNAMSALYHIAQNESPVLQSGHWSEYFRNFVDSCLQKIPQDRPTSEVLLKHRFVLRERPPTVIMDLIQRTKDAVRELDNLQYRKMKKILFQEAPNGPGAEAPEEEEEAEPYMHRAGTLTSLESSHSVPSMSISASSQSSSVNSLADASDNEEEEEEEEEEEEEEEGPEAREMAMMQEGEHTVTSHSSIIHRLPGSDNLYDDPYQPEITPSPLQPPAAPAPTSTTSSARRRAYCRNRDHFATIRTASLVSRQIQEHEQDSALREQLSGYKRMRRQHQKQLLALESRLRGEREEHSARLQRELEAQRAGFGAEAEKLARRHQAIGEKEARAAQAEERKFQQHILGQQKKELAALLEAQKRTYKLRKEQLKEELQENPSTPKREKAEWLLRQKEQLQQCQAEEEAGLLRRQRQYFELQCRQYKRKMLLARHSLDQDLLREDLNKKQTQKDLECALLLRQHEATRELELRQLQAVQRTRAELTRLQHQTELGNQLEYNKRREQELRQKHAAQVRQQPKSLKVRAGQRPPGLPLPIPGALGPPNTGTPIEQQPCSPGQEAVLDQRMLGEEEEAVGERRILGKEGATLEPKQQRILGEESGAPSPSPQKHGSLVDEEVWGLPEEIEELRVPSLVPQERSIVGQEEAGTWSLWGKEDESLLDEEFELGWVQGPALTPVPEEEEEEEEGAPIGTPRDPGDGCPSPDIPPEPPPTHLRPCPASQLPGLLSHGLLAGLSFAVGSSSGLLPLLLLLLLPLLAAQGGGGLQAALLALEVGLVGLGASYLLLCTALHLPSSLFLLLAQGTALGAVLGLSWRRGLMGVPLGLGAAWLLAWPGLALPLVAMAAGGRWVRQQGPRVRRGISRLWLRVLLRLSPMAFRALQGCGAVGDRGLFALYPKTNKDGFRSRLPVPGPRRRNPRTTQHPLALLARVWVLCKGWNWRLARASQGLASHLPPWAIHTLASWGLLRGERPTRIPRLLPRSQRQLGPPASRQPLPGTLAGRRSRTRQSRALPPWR

[5] = molecular target: T2, Serine/threonine-protein kinase TAO2 (Homo sapiens); details: at 10 µM
[6] = molecular target: T3, Serine/threonine-protein kinase TAO3 (Homo sapiens) (UniProt Q9H2K8); details: at 1 µM
T3 sequence (whole entry): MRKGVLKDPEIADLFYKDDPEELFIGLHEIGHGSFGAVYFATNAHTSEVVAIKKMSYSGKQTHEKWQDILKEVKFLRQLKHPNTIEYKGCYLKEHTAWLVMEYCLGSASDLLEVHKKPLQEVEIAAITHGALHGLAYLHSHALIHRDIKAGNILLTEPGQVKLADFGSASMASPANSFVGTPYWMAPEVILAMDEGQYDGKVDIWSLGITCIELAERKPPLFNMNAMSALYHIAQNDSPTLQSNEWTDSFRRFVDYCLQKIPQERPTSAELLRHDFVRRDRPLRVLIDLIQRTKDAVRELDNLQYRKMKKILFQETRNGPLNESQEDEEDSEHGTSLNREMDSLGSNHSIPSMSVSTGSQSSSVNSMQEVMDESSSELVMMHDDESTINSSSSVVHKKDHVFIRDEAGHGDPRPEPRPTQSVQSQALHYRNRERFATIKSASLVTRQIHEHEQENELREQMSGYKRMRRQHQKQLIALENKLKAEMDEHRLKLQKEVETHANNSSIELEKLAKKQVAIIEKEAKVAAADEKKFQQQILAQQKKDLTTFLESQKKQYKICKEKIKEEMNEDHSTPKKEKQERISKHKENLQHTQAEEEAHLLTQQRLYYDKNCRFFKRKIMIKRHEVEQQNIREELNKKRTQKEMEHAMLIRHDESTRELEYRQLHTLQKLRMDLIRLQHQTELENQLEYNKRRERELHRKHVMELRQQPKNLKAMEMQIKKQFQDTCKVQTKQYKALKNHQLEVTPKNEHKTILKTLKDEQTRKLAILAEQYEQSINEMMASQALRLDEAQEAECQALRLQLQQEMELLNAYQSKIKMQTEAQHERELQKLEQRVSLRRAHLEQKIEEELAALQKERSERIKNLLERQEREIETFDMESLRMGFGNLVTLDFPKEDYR

[7] = molecular target: T4, Serine/threonine-protein kinase TBK1 (Homo sapiens) (UniProt Q9UHD2); details: at 10 µM
T4 sequence (whole entry): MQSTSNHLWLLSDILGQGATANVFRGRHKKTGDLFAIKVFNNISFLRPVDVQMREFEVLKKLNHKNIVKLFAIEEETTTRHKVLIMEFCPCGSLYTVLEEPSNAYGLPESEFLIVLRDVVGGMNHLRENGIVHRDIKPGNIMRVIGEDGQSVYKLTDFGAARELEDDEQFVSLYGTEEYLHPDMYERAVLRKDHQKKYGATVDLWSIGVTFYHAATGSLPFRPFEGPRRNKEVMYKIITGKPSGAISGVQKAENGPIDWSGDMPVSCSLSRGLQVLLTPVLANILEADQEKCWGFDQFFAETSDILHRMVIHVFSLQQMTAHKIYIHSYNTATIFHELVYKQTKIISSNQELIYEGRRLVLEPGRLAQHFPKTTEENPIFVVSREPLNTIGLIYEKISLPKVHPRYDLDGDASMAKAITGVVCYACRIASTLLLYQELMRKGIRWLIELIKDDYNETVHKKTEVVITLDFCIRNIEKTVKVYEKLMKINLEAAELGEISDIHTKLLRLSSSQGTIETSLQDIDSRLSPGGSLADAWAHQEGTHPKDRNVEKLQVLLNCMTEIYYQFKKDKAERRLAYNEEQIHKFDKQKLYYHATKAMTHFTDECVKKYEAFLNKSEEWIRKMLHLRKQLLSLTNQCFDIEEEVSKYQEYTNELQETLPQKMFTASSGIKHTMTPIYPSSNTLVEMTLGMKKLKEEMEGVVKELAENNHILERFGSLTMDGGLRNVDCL

[8] = molecular target: T5, TGF-beta receptor type-1 (Homo sapiens) (UniProt P36897); details: at 1 µM
T5 sequence (whole entry): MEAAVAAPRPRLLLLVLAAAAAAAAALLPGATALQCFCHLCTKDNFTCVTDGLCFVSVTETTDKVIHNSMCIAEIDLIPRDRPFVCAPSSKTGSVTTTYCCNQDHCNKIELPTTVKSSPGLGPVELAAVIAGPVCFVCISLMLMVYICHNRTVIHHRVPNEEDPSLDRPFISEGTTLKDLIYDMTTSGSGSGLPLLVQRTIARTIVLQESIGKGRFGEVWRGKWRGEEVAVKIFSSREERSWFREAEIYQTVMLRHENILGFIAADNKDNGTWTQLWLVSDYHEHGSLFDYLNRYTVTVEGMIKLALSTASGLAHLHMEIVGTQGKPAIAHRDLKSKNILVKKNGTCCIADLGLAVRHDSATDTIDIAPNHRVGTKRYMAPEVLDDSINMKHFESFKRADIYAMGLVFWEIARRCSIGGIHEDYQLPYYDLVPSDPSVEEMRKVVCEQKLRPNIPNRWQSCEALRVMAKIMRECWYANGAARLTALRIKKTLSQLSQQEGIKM

[9] = molecular target: T5, TGF-beta receptor type-1 (Homo sapiens); details: at 10 µM
[10] = molecular target: Insulin-like growth factor 1 receptor (Homo sapiens) (UniProt P08069); details: at 1 µM
[11] = molecular target: Insulin receptor (Homo sapiens) (UniProt P06213); details: at 1 µM
[12] = molecular target: T6, Inhibitor of nuclear factor kappa-B kinase subunit alpha (Homo sapiens) (UniProt O15111); details: at 1 µM
T6 sequence (whole entry): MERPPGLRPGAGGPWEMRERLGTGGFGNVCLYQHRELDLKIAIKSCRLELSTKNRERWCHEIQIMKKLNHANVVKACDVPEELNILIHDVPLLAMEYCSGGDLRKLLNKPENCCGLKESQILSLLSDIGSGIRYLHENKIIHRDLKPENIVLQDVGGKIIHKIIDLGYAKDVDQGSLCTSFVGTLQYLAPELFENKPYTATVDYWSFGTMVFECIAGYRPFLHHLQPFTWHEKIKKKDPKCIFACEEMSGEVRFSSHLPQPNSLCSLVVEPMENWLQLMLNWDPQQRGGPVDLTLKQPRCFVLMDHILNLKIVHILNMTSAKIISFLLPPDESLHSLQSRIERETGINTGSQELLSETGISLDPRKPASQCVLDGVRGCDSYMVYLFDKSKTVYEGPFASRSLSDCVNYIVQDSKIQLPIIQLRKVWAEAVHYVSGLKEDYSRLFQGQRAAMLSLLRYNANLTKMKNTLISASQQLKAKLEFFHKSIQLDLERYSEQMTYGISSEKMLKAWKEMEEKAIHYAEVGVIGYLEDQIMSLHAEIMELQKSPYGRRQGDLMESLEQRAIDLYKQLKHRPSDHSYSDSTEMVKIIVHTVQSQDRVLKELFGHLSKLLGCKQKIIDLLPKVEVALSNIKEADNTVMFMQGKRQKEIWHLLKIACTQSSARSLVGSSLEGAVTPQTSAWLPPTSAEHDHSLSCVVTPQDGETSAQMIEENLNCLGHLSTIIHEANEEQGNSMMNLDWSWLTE

[13] = molecular target: T4, Serine/threonine-protein kinase TBK1 (Homo sapiens); details: at 1 µM
[14] = molecular target: T6, Inhibitor of nuclear factor kappa-B kinase subunit alpha (Homo sapiens); details: at 10 µM
[15] = molecular target: T7, Mitogen-activated protein kinase kinase kinase 7 (Homo sapiens) (UniProt O43318); details: at 1 µM
T7 sequence (whole entry): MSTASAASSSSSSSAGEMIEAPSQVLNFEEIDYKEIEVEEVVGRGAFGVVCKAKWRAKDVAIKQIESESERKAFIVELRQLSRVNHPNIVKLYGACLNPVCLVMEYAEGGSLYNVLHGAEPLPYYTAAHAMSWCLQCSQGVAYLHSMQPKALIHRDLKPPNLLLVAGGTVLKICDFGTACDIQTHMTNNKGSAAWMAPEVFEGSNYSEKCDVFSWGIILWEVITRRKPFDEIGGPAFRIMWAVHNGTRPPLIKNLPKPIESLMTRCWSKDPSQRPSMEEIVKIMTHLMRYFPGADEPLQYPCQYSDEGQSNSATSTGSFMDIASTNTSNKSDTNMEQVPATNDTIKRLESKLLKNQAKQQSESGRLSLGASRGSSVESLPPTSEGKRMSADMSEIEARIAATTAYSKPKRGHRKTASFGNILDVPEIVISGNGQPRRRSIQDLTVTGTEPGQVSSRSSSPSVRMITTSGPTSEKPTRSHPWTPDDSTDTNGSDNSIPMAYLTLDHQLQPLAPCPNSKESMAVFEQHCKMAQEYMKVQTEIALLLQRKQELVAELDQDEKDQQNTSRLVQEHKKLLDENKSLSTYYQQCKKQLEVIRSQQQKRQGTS

[16] = molecular target: T7, Mitogen-activated protein kinase kinase kinase 7 (Homo sapiens); details: at 10 µM

Sequence of Insulin receptor (Homo sapiens) (P06213 28-758 limits assumed): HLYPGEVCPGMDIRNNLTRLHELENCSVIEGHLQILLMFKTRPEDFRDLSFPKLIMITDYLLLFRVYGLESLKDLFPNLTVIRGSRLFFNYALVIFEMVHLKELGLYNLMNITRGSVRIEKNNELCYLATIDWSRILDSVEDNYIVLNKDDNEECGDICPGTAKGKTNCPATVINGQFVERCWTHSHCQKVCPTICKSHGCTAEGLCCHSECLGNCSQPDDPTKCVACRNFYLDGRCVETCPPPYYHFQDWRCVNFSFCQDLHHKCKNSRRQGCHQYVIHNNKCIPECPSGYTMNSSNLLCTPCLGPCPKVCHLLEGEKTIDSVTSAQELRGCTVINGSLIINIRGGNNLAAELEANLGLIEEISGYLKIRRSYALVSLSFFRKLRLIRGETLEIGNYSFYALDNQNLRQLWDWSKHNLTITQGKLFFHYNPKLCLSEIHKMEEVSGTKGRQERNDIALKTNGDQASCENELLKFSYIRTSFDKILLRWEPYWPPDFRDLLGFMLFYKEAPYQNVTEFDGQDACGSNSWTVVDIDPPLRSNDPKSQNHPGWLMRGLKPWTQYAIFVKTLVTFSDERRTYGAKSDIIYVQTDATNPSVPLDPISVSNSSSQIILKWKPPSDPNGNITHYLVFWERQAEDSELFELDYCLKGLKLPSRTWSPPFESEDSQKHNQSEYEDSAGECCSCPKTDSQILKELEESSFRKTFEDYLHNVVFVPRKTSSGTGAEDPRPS
Sequence of Insulin receptor (Homo sapiens) (P06213 763-1382 limits assumed): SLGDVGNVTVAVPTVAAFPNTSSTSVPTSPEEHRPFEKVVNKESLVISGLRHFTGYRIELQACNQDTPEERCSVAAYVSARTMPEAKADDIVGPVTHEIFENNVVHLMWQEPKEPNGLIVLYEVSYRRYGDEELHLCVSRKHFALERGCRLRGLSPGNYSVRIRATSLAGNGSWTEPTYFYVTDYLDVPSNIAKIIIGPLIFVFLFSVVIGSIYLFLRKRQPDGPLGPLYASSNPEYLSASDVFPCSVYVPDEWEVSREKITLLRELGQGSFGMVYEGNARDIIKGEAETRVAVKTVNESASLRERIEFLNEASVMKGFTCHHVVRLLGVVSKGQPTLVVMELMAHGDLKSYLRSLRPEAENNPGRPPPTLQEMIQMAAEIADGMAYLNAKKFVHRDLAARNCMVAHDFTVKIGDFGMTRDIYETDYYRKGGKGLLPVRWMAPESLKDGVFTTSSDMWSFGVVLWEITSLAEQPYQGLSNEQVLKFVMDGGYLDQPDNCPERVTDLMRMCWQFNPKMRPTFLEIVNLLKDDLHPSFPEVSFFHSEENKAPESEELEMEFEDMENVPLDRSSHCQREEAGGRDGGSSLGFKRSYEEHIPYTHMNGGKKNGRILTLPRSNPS
Sequence of Insulin-like growth factor 1 receptor (Homo sapiens) (P08069 31-736 limits assumed): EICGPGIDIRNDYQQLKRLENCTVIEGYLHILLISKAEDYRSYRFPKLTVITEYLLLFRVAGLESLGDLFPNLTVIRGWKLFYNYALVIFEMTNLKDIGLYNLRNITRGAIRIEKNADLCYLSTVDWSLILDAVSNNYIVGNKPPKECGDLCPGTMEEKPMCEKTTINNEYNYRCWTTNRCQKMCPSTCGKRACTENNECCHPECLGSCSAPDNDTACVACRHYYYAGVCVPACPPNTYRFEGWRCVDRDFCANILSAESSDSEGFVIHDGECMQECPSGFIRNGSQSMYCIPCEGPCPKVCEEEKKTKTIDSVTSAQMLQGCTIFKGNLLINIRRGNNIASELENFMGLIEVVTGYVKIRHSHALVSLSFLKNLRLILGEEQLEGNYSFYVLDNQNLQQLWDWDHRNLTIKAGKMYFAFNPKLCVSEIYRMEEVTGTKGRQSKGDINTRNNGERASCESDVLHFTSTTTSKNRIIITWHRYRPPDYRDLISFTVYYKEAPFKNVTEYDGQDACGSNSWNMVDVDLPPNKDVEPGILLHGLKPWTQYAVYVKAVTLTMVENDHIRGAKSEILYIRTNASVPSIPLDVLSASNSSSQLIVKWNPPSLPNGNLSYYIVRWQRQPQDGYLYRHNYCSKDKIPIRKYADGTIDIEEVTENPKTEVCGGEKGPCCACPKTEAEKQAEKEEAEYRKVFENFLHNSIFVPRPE
Sequence of Insulin-like growth factor 1 receptor (Homo sapiens) (P08069 741-1367 limits assumed): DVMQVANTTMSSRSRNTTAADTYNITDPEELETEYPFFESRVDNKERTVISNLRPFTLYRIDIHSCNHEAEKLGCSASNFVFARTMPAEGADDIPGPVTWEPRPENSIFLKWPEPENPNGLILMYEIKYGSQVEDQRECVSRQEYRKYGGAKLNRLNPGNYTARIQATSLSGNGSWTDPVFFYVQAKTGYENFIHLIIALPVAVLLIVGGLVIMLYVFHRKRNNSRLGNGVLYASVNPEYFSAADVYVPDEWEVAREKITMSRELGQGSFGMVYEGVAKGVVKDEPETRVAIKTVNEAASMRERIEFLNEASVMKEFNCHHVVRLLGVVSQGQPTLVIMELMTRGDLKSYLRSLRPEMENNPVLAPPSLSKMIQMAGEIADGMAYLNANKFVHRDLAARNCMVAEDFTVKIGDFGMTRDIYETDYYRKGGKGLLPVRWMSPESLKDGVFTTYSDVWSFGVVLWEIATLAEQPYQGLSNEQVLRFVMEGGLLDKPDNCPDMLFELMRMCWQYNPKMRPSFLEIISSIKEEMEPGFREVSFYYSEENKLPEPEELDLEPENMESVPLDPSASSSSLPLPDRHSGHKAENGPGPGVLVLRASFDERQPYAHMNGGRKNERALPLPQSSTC

## COc1cc2ncnc(Nc3cccc(Cl)c3)c2cc1OC
[1]
  residual activity: 71%
[2]
  residual activity: 102%
[3]
  residual activity: 76%
[4]
  residual activity: 113%
[5]
  residual activity: 86%
[6]
  residual activity: 102%
[7]
  residual activity: 59%
[8]
  residual activity: 100%
[9]
  residual activity: 103%
[10]
  residual activity: 115%
[11]
  residual activity: 110%

## O=c1c(-c2ccc(F)cc2)c(-c2ccncc2)[nH]n1-c1ccc(Cl)cc1
[1]
  residual activity: 37%
[5]
  residual activity: 77%
[6]
  residual activity: 99%
[9]
  residual activity: 30%
[12]
  residual activity: 131%

## O=C1Cc2c([nH]c3ccc([N+](=O)[O-])cc23)-c2ccccc2N1
[2]
  residual activity: 54%
[3]
  residual activity: 30%
[13]
  residual activity: 51%
[7]
  residual activity: 37%
[9]
  residual activity: 65%
[12]
  residual activity: 114%
[14]
  residual activity: 101%

## CN([C@@H](Cc1ccc(OS(=O)(=O)c2cccc3cnccc23)cc1)C(=O)N1CCN(c2ccccc2)CC1)S(=O)(=O)c1cccc2cnccc12
[15]
  residual activity: 99%
[16]
  residual activity: 98%
[11]
  residual activity: 134%
